This note sets out measurements from publication PMC7862700, “An all-to-all approach to the identification of sequence-specific readers for epigenetic DNA modifications on cytosine”.

What all share (experiment): DAPPL (digital affinity profiling via proximity ligation, sequencing); 10 mM Tris-HCl pH 7.5, 50 mM NaCl, 1 mM DTT, 4% glycerol, room temperature, 30 min; GST-TFs on glutathione beads, 16-mer random dsDNA library, 0.1% formaldehyde crosslink after washing; high values mean tight binding
Settings in all cases: protein: recombinant; tags: N-terminal GST; dsDNA, one strand shown

The target of assay [1] is T1, FLI1 (Homo sapiens, UniProt Q01543 1-452).
T1 sequence: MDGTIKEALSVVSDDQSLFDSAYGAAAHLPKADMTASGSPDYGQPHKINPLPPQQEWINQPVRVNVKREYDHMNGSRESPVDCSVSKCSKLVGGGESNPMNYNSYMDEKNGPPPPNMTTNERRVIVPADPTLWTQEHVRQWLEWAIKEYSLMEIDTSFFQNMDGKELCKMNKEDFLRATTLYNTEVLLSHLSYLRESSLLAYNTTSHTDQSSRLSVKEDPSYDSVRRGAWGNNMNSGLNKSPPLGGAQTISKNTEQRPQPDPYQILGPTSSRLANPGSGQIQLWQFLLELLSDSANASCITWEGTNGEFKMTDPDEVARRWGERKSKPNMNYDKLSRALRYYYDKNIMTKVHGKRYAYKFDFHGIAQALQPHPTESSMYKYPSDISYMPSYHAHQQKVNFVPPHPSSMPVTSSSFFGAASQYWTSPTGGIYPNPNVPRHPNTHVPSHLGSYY
Summed up: (§1)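 Human transcription factors fused to GST were expressed in yeast, captured on glutathione beads, given DNA barcodes and pooled with a GST-only negative control. Pools were incubated with 200 nmole of a 16-mer random double-stranded DNA library in Tris/NaCl/DTT/glycerol buffer at room temperature for 30 min. They were then washed, crosslinked with 0.1% formaldehyde, proximity-ligated (BsaI/T4 ligase, 1 h, 37 °C), PCR-amplified and sequenced on an Illumina NextSeq500. Binding signal is each 6-mer's read frequency for a factor divided by its frequency for the GST control.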

For assay [2], the target named is T2, ELK1 (Homo sapiens, UniProt P19419 1-428).
T2 sequence: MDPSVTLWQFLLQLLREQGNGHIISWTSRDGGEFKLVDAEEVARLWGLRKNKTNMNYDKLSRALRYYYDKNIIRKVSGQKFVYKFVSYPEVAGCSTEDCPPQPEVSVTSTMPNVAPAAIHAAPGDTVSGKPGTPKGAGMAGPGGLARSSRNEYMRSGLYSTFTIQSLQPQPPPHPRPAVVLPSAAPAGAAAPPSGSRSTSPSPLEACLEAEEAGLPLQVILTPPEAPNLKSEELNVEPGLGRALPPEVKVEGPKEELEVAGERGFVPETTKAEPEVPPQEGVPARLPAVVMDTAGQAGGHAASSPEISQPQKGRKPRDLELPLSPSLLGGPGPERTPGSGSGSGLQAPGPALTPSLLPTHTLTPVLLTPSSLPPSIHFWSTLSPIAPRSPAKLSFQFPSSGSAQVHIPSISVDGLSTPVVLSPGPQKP
The method in brief: as §1

In assay [3] the target is T3, GABPA (Homo sapiens, UniProt Q06546 1-454).
T3 sequence: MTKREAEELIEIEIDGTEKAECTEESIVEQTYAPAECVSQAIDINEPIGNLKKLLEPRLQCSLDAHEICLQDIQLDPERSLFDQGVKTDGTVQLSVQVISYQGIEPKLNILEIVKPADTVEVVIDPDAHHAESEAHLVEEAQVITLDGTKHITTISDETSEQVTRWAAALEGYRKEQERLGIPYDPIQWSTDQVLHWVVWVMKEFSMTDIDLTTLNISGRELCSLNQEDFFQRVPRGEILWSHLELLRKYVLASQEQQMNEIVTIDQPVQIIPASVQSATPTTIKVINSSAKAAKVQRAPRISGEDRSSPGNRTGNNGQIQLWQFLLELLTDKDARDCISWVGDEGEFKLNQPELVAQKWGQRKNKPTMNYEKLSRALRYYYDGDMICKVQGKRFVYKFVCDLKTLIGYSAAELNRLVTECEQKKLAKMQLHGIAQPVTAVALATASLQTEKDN
Summed up:
as §1

Assay [4] addresses SPIB (Homo sapiens, UniProt Q01892 1-262). Summed up: as §1
Assay [5] addresses T4, ELK3 (Homo sapiens, UniProt P41970 1-407).
T4 sequence: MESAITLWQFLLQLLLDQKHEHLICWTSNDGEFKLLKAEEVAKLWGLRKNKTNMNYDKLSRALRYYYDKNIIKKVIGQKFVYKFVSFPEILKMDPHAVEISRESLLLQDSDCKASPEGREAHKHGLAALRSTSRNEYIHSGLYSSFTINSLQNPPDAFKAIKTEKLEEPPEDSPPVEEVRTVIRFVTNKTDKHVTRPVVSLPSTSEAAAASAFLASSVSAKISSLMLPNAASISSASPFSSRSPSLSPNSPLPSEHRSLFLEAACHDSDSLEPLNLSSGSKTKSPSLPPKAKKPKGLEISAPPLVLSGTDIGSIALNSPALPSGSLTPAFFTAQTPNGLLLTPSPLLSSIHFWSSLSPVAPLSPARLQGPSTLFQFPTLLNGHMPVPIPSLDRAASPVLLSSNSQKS
The method in brief:
as §1

The target of assay [6] is ELF4 (Homo sapiens, UniProt Q99607 1-663). Summed up: as §1
Chain of ELF4 (Q99607 whole entry): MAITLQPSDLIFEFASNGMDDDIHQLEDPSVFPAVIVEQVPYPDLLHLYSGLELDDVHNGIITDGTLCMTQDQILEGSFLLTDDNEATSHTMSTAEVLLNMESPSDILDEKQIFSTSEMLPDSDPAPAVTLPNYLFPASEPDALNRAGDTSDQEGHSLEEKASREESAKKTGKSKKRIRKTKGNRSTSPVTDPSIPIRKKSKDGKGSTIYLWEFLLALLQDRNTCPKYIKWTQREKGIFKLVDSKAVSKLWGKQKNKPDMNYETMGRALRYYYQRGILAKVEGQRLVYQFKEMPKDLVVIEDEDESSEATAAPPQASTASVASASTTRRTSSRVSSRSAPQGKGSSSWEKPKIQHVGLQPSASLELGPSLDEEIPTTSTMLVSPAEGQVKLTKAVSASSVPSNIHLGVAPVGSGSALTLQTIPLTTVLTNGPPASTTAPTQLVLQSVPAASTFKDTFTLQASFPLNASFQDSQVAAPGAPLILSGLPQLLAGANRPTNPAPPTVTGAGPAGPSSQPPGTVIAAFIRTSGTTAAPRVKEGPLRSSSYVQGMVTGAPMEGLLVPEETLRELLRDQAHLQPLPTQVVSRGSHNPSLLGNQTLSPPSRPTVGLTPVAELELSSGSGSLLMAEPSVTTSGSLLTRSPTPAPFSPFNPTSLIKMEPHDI
Assay [7] addresses T5, ELK4 (Homo sapiens, UniProt P28324-2 1-405).
T5 sequence: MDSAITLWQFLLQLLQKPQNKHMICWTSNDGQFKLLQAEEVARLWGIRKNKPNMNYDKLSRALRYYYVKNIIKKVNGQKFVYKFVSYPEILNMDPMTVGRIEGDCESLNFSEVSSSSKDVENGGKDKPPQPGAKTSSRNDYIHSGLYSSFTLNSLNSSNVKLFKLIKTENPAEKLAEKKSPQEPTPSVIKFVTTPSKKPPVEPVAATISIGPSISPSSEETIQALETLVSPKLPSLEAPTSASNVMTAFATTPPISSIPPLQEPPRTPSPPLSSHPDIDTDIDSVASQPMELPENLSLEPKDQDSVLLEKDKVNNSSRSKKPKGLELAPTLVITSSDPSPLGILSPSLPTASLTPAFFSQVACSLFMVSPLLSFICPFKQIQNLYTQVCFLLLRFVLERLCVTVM
Summed up: as §1

Assay [8] addresses T6, ETV2 (Homo sapiens, UniProt O00321 1-342).
T6 sequence: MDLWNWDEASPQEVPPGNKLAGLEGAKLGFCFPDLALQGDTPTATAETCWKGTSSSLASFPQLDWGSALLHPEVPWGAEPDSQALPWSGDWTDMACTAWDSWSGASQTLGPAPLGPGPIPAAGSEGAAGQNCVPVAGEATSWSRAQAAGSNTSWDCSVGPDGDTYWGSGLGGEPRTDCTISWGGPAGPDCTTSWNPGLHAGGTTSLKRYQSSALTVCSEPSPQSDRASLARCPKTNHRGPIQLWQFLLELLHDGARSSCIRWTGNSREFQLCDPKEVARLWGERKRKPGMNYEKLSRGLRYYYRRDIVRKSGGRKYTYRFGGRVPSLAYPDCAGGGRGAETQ
Summed up: as §1

For assay [9], the target named is T7, ELF3 (Homo sapiens, UniProt P78545 1-371).
T7 sequence: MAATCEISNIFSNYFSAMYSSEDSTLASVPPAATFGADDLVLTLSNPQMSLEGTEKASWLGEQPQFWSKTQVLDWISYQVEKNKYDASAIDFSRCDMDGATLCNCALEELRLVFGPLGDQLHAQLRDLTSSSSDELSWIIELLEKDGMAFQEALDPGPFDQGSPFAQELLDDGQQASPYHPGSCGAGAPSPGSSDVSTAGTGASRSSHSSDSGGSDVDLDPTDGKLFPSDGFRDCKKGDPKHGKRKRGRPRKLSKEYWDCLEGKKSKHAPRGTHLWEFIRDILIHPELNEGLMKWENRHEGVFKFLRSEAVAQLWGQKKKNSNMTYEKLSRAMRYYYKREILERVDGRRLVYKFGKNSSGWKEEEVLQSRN
The method in brief: as §1

The target in assay [10] is ETV1 (Homo sapiens, UniProt P50549 1-477). Summed up:
as §1

Assay [11] concerns the target T8, ETV3L (Homo sapiens, UniProt Q6ZN32 1-361).
T8 sequence: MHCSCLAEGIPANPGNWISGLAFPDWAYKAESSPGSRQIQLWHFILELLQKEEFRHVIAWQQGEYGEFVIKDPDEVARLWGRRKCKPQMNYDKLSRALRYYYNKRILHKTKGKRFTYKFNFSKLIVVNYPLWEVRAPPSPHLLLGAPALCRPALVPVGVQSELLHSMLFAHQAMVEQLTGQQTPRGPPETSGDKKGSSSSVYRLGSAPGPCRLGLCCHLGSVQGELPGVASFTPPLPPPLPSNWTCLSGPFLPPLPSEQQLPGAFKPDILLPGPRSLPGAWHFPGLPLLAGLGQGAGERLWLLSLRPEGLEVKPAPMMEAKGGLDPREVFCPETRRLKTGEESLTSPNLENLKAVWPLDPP
Summed up: as §1

Assay [12] concerns the target ETV6 (Homo sapiens, UniProt P41212 1-452). The method in brief: as §1
In assay [13] the target is T9, ERG (Homo sapiens, UniProt P11308 1-479).
T9 sequence: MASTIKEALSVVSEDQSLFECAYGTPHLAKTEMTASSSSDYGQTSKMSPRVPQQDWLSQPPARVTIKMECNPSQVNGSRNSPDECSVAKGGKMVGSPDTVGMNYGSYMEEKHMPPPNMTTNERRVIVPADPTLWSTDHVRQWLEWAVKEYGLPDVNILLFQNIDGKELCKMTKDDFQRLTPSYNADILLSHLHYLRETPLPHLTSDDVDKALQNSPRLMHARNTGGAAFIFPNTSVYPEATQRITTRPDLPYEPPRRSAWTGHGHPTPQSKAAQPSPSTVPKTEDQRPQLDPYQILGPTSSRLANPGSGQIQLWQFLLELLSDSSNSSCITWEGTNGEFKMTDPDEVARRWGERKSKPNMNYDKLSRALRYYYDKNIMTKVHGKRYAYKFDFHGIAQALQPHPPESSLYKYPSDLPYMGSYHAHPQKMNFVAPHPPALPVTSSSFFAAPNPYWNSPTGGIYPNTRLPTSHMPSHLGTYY
Summed up:
as §1

Assay [14] addresses T10, EHF (Homo sapiens, UniProt Q9NZC4 1-300).
T10 sequence: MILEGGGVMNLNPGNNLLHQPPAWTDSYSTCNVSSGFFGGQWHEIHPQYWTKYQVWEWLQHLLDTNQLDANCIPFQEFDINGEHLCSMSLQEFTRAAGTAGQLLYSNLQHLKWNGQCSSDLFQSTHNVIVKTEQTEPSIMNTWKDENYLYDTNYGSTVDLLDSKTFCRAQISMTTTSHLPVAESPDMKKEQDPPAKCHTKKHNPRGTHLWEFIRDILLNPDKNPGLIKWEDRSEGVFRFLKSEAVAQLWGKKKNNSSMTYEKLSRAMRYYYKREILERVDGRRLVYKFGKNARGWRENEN
Summed up:
as §1

Assay [15] concerns the target T11, SPIC (Homo sapiens, UniProt Q8N5J4 1-248).
T11 sequence: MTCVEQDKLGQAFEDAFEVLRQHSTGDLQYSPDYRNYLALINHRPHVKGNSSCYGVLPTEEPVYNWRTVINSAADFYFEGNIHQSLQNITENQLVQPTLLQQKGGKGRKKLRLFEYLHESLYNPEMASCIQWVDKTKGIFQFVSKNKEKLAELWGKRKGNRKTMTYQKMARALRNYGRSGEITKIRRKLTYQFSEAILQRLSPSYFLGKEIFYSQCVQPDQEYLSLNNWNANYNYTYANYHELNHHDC
Summed up: as §1

Assay [16] addresses T12, ETV7 (Homo sapiens, UniProt Q9Y603 1-341).
T12 sequence: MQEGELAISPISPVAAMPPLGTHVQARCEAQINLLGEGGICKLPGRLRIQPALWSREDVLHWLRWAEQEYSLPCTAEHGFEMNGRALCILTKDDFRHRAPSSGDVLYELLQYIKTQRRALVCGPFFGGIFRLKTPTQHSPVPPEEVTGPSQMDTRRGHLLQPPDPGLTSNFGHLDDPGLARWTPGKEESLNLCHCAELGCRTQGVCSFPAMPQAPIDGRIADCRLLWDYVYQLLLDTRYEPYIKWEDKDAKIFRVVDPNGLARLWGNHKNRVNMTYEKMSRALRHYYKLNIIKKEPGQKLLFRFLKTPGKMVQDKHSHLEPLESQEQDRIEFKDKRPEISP
Summed up: as §1

The target in assay [17] is T13, ETV3 (Homo sapiens, UniProt P41162-2 1-143).
T13 sequence: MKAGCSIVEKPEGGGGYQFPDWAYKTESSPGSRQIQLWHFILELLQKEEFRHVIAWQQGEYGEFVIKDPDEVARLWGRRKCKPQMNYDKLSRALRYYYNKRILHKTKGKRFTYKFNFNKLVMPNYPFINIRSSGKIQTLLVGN
The method in brief:
as §1

Chain of SPIB (Q01892 whole entry): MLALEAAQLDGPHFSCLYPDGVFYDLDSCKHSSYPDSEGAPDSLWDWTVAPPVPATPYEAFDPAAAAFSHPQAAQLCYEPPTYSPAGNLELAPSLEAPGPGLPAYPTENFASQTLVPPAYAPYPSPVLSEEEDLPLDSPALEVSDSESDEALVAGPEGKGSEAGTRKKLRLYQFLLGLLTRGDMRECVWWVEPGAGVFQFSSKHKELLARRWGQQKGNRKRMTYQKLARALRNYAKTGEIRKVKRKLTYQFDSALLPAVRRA
Chain of ETV6 (P41212 whole entry): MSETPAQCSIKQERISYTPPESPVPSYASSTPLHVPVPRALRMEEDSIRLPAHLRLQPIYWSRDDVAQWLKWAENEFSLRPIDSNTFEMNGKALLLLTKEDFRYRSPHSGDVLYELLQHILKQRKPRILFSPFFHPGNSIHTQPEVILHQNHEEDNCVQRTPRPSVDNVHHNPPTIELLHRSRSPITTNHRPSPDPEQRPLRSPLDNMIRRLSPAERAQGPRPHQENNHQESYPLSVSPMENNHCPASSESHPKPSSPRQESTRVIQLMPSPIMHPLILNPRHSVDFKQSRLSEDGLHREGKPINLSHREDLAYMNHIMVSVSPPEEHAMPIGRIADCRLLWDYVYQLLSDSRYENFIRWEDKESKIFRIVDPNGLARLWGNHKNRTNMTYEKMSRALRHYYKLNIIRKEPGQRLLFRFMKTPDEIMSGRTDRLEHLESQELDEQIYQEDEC
Chain of ETV1 (P50549 whole entry): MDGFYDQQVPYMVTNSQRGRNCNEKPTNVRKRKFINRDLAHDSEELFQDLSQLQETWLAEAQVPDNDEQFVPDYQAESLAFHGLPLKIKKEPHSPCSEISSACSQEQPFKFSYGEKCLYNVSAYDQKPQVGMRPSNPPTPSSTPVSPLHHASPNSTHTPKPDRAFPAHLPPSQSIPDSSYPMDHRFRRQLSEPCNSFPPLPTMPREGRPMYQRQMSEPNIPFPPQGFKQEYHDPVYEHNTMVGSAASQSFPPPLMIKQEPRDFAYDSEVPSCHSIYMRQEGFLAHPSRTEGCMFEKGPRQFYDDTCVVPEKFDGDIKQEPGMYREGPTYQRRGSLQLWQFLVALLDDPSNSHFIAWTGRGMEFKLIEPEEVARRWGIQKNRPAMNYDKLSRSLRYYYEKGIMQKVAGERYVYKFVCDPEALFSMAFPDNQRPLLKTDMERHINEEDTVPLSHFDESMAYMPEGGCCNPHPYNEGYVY

Take TCAGCC: the binding signal was 1 fold enrichment (6-mer frequency, TF over GST control) in assay [1]; 1.11 fold enrichment (6-mer frequency, TF over GST control) in assay [2]; 1.06 fold enrichment (6-mer frequency, TF over GST control) in assay [3]; 1.05 fold enrichment (6-mer frequency, TF over GST control) in [4]; 1.13 fold enrichment (6-mer frequency, TF over GST control) in [5]; 1.11 fold enrichment (6-mer frequency, TF over GST control) in assay [6]. In addition, the binding signal was 1.02 fold enrichment (6-mer frequency, TF over GST control) in assay [7]; 1.03 fold enrichment (6-mer frequency, TF over GST control) in assay [8]; 1 fold enrichment (6-mer frequency, TF over GST control) in assay [9]; 1.02 fold enrichment (6-mer frequency, TF over GST control) in [10]; 1.02 fold enrichment (6-mer frequency, TF over GST control) in assay [11]; 1.01 fold enrichment (6-mer frequency, TF over GST control) in assay [12].

Take GCAGCC: the binding signal in assay [1] is 1.01 fold enrichment (6-mer frequency, TF over GST control); in assay [2], 1.05 fold enrichment (6-mer frequency, TF over GST control); in assay [13], 1.04 fold enrichment (6-mer frequency, TF over GST control); in assay [14], 1.03 fold enrichment (6-mer frequency, TF over GST control); in assay [4], 1.08 fold enrichment (6-mer frequency, TF over GST control); in [15], 1.03 fold enrichment (6-mer frequency, TF over GST control). Also, the binding signal was 1.11 fold enrichment (6-mer frequency, TF over GST control) in assay [7]; 1.02 fold enrichment (6-mer frequency, TF over GST control) in [16]; 1 fold enrichment (6-mer frequency, TF over GST control) in assay [17].
